Measured values taken from PubChem BioAssay (NCI).
Values joined by “and” are separate entries in the source; they are usually repeats but may differ in a detail not shown here. Equal values may be shown once. The panel holds about 83,000 compounds, 20% with a hit somewhere; the sample as a whole holds those more often.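 Assay: single dose, 48 h. Readout: percent growth (0 = no net growth; negative = cell death). Active: <10.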 Unmarked numbers belong to inactive results. Active and inactive are the calls of the source.

tested on: MDA-MB-468 breast; experiment: NCI-60 one-dose screen, 48 h (100 = growth as untreated, 0 = no growth, -100 = all killed); details: 10 µM unless noted

Row | Structure (SMILES) | growth
1 | O=C(O)c1cccc(Br)c1 | 104% and 101%
2 | O=C1/C(=C\c2coc3ccccc3c2=O)c2ccccc2N1c1c(Cl)cccc1Cl | 44.9%
3 | Cc1cc(C)nc(SCC(=O)Nc2cccc(N=Cc3ccccc3O)c2)n1 | 87.8%
4 | Cc1[nH]c(C(=O)Nc2ccccc2OCc2cccc(C(=O)NCCN)c2)cc1Cl | 34.3%
5 | CN1C(=O)N(C)C2C1NN=c1s/c(=C\c3ccccc3)c(=O)n12 (stereo not given) | 23.8%
6 | Cc1ccccc1C[P+](c1ccccc1)(c1ccccc1)c1ccccc1 | -17.6% (active)
7 | Cc1cc(Br)c2nsnc2c1[N+](=O)[O-] | -24.6% (active)
8 | C[N+](C)(CCOC(c1ccccc1)c1ccccc1)CC(=O)OCc1ccccc1 | 100%
9 | C#C[C@]1(O)CC[C@H]2[C@@H]3CC=C4c5sc(C6CCOCC6)nc5CC[C@]4(C)[C@H]3CC[C@@]21C | 68.5%
10 | C=C1C(=O)O[C@H]2[C@H]1CC/C(C=Nc1c(N)cc(F)cc1Br)=C\CC[C@@]1(C)O[C@@H]21 | 44%
11 | CCCCCCCCCCCCc1ccc([N+](CC)(CC)CC)cc1 | -5.49% (active)
12 | CCCCCCCC/C=C\CCCCCCCC(=O)OCCCCCC | 95.8%
13 | O=C1NCN(CCO)CN1 | 99.9%
14 | COc1ccc(-c2nc(-c3cc(OC)cc(OC)c3)[nH]c2-c2ccc(OC)cc2)cc1 | 31.4%
15 | CN(C)C1CCN(C(=O)c2ccc(NC(=O)Nc3ccc(-c4nc(N5CCOCC5)nc(N5CCOCC5)n4)cc3)cc2)CC1 | -49.1% [2.5 µM] (active)
